For 27 compounds, max response results are on record in PubChem BioAssay AID2314 (National Center for Advancing Translational Sciences (NCATS), 2010).

Hit rate of the full screen: of about 300,000 compounds, about 37,000 (12%) were called active. The sample holds actives, similar compounds and a random draw of the others, so the mix is not that of the screen. A number with no mark means an inactive call. Rule as the data show it: active = max response mostly above about 13% (no sharp cut-off); inactive = mostly below about 14%.

The nature of the assay: Cycloheximide Counterscreen for Small Molecule Inhibitors of Shiga Toxin. Also: read at 38.3 µM for the half of the compounds with a filed dose; 0% is about no effect. The conditions noted are these: cell reporter, cycloheximide protein synthesis inhibition counterscreen; stronger effect = higher value. For orientation: A counterscreen serves to expose hits that act by an unwanted route or on another target.
Take `COc1cc(NC(=O)COc2ccccc2Cl)ccc1NC(=O)C(C)C`: the max response is 0.487%. As for `N#Cc1c(NC(=O)C2CC(Cl)=CCC2C(=O)O)sc2c1CCCCC2` (configuration not stated), the max response is -1.59%. Consider `Cc1ccc(N2C(=O)C3C(c4ccccc4)(C2=O)C3(c2ccccc2)c2ccccc2)cc1` (configuration not stated), for which the max response was -4.14%. `Cc1ccc(CNC(=O)C2CCCN2S(=O)(=O)c2ccc3c(c2)C(C)(C)C(=O)N3C)cc1` (configuration not stated): the max response was -3.55%. As for `CCc1nn(CCCN2CCN(c3cccc(Cl)c3)CC2)c(=O)n1CCOc1ccccc1`, the figure is -3.76% [middle of 4 runs]; as for `CCOCCCn1c(SCC(=O)Nc2cc(OC)ccc2OC)nc2ccccc2c1=O`, -2.84%. Regarding `COCCN(C(=O)C(C)C)c1nnc(-c2ccc(C(C)(C)C)cc2)s1`, the max response was 13.2%. As for `COc1ccc(CCNC(=O)Cc2ccc(C)cc2)cc1OC`, the max response is 0.685%. As for `COc1ccc(C(=O)Nc2c(N)nc(SCC(=O)Nc3ccc(C(C)=O)cc3)[nH]c2=O)cc1`, the figure is 0.562%; as for `O=C(CNC(=O)c1cccnc1)N/N=C/c1cccnc1`, -3.21%. In the case of `CCOc1ccccc1-c1cc(C(=O)N/N=C(\C)c2cccnc2)c2ccccc2n1`, the max response is -1.08%. As for `COc1ccc(/C=C(\NC(=O)c2ccc(OCC(C)C)cc2)C(=O)OCc2ccco2)cc1`, the max response is -1.98%. For the compound `COC(C(=O)Nc1ccc(S(=O)(=O)Nc2ccc(C)c(C)c2)cc1)c1ccccc1` (configuration not stated), the max response is -1.18%. As for `CCc1ccc(NC(=O)COC(=O)c2cccs2)cc1`, the figure is 51.3% (active); as for `O=C(NCc1ccco1)c1cc2sccc2n1Cc1ccc(F)cc1`, 45.3% (active); as for `COc1cc2c3c(c1)/C(=C1/SC(=S)NC1=O)C(=O)N3C(C)(C)C=C2C`, -0.91%. Turning to `CCCCN1Cc2c(nc3cc(-c4ccccc4)[nH]n3c2=O)C1=O`, the max response is 7.79%.

As for `C=CCc1cc(S(=O)(=O)c2ccc(O)c(CC=C)c2)ccc1O`, the max response was -2.33%. Under `CC(C)(CCl)C(=O)Nc1ccc(Sc2ccc(F)cc2)cc1` stands 31% (active); under `COc1ccc(-c2oc3ncn(Cc4ccco4)c(=N)c3c2-c2ccc(OC)cc2)cc1`, -1.11%. Take `COCCN1CCN(C(=O)c2cc(COc3ccc(F)cc3Cl)on2)CC1`: the max response was 20.2% (active). In the case of `Cc1cnc(C)c(N2CCN(C(=O)C3CCC(=O)N(CCc4cccc(F)c4)C3)CC2)n1` (configuration not stated), the max response was -0.816%. With `O=C(Cc1csc(Nc2nc(=S)[nH]c3ccccc23)n1)NCCCN1CCN(c2cccc(Cl)c2)CC1`, the max response was 1.69%. Regarding `CC(=O)c1cccc(NC(=O)c2cc(C)nn2-c2ccccc2)c1`, the max response is 12.3% (active). With `Cc1ccc(-c2ccc(/C=N/NC(=O)CN3CCOCC3)o2)cc1[N+](=O)[O-]`, the max response is 12.3%. For `Brc1ccccc1C1Nc2cccc3cccc(c23)N1`, the max response is -2.34%.

Regarding `O=C(COC(=O)CSc1nnc(-c2ccc(Cl)cc2)o1)Nc1cc(Cl)cc(Cl)c1`, the max response is -1.68%.
